This note sets out measurements from ChEMBL document CHEMBL3988442, “University of Dundee, Small-Polar-MMV Screening Library” (2021).

Holding throughout (parameters): scale not given: direction of the effect not stated beside the values
Experiment [1] deals with Protein translocase subunit SecA (Escherichia coli (strain K12)) (UniProt P10408). Briefly: Assay to Identify E. coli SecA ATPase Inhibitors. The format is functional. To be noted: 30 µM.
Experiment [2] concerns the target T1, Ubiquitin-activating enzyme e1, putative (Leishmania donovani (strain BPK282A1)) (UniProt E9BSI1).
T1 sequence (whole entry): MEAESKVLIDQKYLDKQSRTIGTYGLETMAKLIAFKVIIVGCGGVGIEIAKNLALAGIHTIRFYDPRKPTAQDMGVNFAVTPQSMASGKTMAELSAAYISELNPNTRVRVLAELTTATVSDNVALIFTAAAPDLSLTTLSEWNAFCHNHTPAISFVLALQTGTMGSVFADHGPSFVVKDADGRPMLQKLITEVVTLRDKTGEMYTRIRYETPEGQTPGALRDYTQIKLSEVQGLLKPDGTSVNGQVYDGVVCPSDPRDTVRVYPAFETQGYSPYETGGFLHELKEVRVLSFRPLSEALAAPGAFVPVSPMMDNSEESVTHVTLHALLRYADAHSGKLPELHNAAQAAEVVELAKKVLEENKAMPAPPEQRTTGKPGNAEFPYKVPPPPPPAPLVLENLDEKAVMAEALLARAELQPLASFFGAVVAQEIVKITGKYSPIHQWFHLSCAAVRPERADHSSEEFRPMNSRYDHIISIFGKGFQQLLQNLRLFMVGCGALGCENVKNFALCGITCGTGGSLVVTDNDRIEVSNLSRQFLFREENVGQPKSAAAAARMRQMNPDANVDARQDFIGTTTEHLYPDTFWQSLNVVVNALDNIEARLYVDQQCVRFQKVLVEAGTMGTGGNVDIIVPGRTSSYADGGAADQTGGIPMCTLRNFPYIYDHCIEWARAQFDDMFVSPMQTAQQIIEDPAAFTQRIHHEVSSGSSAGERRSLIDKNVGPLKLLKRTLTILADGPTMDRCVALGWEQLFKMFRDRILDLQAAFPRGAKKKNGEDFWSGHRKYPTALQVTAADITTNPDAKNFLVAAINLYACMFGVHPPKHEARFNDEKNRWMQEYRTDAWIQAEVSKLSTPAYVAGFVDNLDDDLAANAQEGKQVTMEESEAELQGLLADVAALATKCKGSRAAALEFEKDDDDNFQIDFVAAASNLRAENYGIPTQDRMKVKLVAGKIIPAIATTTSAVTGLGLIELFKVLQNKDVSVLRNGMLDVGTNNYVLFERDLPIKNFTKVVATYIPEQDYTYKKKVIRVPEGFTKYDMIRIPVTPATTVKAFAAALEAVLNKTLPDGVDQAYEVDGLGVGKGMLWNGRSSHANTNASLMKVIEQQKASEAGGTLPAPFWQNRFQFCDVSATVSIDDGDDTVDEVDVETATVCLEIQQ
Briefly: Leishmania donovani Ubiquitin Activating Enzyme (LdE1). Type of experiment: functional. To be noted: 30 µM.

For experiment [3], the target named is AMP-activated protein kinase, AMPK (Homo sapiens) (UniProt P54646+O43741+P54619+Q9UGJ0+Q9Y478+Q13131+Q9UGI9). Briefly: AMP-dependent Kinase enzyme assay. An in vitro enzyme assay that detects ADP turnover that is directly proportional to AMPK activity. This uses naive AMPK that is activated during the assay with MK-8722. The format is functional. The following applies: 30 µM.

For experiment [4], the target named is Sialic acid-binding Ig-like lectin 9 (Homo sapiens) (UniProt Q9Y336). Briefly: Hs-Siglec9 ALPHAscreen SOP 20170721. The following applies: 10 µM. For orientation: Bead proximity is the source of the signal in Alpha formats.
Sialic acid-binding Ig-like lectin 9 (Homo sapiens), sequence (Q9Y336 whole entry): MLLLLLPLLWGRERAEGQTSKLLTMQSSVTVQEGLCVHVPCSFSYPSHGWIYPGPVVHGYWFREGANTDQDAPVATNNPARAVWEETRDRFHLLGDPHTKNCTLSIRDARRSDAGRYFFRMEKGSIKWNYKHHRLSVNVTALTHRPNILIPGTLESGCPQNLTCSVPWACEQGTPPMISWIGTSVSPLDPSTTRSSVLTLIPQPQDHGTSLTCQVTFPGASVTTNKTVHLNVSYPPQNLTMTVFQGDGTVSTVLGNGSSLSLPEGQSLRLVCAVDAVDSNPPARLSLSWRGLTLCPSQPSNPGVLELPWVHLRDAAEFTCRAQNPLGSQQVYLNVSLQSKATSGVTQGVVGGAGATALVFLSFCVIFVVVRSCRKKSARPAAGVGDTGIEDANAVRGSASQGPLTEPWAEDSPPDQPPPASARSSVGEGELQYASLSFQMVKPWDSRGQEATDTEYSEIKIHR
In experiment [5] the test system is Trypanosoma cruzi. Briefly: Trypanosoma cruzi phosphomannomutase and mannose-1-phosphate guanylyltransferase assay. The format is functional. The following applies: 10 µM.
Experiment [6] addresses T2, Arginase-2, mitochondrial (Homo sapiens) (UniProt P78540).
T2 sequence (whole entry): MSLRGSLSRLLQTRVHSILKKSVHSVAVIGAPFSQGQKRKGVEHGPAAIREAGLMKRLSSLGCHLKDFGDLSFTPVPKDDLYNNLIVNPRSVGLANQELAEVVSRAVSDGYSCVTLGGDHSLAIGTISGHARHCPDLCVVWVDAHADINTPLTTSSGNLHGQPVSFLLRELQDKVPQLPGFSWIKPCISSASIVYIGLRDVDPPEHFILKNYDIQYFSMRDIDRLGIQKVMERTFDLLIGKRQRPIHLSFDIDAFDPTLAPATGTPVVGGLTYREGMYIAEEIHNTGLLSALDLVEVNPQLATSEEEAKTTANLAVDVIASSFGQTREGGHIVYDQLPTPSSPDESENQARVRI
Briefly: in vitro enzyme assay to detect the production of urea directly proportional to the activity of Arginase II. Further: in the data most compounds retested in dose-response had high values. To be noted: 33.3 µM. The format is functional.

Experiment [7] deals with T3, Proteasome subunit beta (Trypanosoma cruzi) (UniProt O96673).
T3 sequence (whole entry): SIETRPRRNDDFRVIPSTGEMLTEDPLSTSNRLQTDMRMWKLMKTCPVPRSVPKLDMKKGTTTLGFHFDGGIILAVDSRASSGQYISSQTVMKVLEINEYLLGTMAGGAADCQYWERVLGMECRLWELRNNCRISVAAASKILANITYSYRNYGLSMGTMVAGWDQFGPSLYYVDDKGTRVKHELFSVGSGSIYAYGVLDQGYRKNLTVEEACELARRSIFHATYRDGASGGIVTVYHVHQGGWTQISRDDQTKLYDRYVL
Briefly: Trypanosoma cruzi proteasome chymotrypsin-like activity (TcProtChymo) assay. Further: in the data most compounds retested in dose-response had high values. Type of experiment: functional. The following applies: 9.37 µM.

The species entered for experiment [8] is Homo sapiens. Briefly: To identify inhibition of the IFN signalling (Jak-Stat) pathway via expression of an eGFP reporter gene under the control of an IFN-stimulated response element (ISRE) containing MxA promoter. The format is functional. The following applies: 30 µM. (In general: A reporter such as luciferase makes a cellular process visible.)
Experiment [9] deals with T4, Tyrosyl-tRNA synthetase, putative (Trypanosoma cruzi (strain CL Brener)) (UniProt Q4DSP6).
T4 sequence (whole entry): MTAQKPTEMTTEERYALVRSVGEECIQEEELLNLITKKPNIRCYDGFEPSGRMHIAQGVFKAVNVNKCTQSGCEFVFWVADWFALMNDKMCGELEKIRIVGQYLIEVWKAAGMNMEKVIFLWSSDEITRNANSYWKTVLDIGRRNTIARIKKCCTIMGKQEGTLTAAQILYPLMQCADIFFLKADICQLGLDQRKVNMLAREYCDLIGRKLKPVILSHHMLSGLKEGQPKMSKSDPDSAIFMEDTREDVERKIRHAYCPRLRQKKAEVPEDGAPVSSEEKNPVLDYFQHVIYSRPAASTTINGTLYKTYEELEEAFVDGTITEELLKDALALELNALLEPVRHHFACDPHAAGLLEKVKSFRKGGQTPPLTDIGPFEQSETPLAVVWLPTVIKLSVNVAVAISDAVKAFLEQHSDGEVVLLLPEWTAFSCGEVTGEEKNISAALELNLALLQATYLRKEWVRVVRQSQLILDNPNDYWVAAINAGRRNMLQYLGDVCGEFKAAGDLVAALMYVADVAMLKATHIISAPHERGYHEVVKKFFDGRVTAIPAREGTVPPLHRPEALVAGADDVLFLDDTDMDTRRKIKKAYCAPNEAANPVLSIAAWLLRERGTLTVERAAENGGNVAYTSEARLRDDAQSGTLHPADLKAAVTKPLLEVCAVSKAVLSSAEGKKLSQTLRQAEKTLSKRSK
Briefly: Trypanosoma cruzi tyrosyl tRNA synthetase (TcYRS) _High Tyrosine SOP. Further: in the data most compounds retested in dose-response had high values. The format is functional. To be noted: 30 µM.

In experiment [10] the target is T4, Tyrosyl-tRNA synthetase, putative (Trypanosoma cruzi (strain CL Brener)). Briefly: Trypanosoma cruzi tyrosyl tRNA synthetase (TcYRS) SOP. Type of experiment: functional. To be noted: 30 µM.
The target in experiment [11] is Chromo domain-containing protein 1 (Saccharomyces cerevisiae (strain ATCC 204508 / S288c) (Baker's yeast)) (UniProt P32657). Briefly: ScCHD-1 Enzyme Inhibition Assay. Further: in the data most compounds retested in dose-response had high values. Type of experiment: functional. The following applies: 30 µM.
Chromo domain-containing protein 1 (Saccharomyces cerevisiae (strain ATCC 204508 / S288c) (Baker's yeast)), sequence (P32657 whole entry, the tested form may be a part): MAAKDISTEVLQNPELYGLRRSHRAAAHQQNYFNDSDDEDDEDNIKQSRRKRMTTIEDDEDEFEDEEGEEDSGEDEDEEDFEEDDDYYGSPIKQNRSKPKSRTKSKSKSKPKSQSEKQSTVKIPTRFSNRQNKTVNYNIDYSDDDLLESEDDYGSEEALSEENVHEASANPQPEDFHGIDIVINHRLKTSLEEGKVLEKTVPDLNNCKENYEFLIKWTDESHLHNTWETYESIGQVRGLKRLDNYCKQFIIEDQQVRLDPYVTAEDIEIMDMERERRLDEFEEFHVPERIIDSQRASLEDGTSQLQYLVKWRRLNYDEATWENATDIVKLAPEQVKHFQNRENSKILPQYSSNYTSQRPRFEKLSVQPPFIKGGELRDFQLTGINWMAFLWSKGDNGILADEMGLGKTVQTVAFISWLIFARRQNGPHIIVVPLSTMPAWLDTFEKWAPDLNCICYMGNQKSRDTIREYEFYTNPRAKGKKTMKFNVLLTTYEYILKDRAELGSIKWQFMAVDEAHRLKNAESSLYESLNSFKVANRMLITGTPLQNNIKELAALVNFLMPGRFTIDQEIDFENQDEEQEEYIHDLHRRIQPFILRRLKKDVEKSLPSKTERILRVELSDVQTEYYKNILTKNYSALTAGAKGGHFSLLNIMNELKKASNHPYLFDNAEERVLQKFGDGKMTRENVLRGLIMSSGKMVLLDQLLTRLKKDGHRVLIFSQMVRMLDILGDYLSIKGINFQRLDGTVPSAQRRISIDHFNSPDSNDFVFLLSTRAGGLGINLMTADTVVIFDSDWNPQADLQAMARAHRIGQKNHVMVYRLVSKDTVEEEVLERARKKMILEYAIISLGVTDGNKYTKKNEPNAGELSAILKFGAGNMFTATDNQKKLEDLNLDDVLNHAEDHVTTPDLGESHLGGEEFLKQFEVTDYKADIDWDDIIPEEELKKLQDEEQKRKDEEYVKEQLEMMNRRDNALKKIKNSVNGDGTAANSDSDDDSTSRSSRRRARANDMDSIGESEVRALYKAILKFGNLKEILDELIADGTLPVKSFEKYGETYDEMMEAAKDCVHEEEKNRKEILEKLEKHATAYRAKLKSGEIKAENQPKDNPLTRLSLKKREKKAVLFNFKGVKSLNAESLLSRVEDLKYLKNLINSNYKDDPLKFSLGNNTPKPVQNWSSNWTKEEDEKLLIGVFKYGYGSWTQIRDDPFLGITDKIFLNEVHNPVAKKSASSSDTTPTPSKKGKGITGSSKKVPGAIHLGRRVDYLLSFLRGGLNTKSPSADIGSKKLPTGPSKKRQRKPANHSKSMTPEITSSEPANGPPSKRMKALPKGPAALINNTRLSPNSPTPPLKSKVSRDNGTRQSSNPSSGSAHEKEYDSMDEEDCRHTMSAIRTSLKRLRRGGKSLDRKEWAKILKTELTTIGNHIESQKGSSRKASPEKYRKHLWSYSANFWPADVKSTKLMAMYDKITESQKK

For some assays here: Potency and affinity values are given separately.

Protein translocase subunit SecA (Escherichia coli (strain K12)), sequence (P10408 whole entry): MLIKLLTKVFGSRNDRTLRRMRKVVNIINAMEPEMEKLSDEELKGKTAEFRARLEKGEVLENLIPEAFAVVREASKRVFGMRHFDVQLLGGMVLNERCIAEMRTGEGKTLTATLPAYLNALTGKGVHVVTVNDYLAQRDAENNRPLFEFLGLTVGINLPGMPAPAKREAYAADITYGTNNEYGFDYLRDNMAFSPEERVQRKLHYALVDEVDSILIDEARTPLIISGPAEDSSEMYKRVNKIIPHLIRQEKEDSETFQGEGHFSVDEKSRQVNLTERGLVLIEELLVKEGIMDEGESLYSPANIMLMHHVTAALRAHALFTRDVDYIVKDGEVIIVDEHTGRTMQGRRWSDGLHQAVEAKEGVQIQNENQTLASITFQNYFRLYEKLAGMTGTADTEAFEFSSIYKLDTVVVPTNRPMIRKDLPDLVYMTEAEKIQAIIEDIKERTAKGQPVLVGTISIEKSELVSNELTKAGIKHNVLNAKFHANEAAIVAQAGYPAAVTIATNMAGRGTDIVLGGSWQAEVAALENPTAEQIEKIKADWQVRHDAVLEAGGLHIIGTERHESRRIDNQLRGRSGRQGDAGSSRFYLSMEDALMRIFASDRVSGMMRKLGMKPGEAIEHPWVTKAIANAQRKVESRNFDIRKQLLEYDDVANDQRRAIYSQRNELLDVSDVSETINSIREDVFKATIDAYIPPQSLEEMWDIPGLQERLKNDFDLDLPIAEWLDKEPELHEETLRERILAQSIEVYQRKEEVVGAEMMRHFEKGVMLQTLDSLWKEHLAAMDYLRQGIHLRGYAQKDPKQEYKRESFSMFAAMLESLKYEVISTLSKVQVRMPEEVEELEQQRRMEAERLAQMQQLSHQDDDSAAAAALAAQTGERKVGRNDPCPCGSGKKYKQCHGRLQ

Take `CCS(=O)(=O)N(C)C(=O)c1cc(C)n(-c2cccc(OC)c2)c1C`: the Percent Effect is -6.4% in [1]; 20.2% in experiment [2]; -7.29% in experiment [3]; 7.26% in [4]; 3.68% in experiment [5]; -5.32% in experiment [6]. For the same compound, the Percent Effect was 4.34% in [7]; 28.1% in [8]; 4.43% in experiment [9]; 21.5% in [10]; -8.76% in [11].

Take `CC(C)c1nccn1CCCNC(=O)c1ccc(N(C)C)nc1`: the Percent Effect is -2.99% in [1]; 8% in [2]; -4.43% in experiment [3]; 14% in [4]; 3.21% in experiment [5]; 13.5% in experiment [6]. Moreover, the Percent Effect in experiment [7] was 6.97%; in experiment [8], 13.7%; in experiment [9] it was 1.64%; in experiment [10] it was 8.64%; in [11] it was -5.17%.

Regarding `Cc1noc([C@H]2C[C@H]3OCC[C@H]3N(S(=O)(=O)C3CC3)C2)n1`, the Percent Effect in [1] was 0.988%; in [2], 11%; in [3] it was -4.86%; in experiment [4] it was 7.79%; in experiment [5] it was -1.19%; in experiment [6], -1.6%. The Percent Effect is 16.7% in [7]; 3.43% in experiment [8]; 9.38% in [9]; 18.5% in [10]; -0.433% in [11].

In the case of `O=C(CCNc1ncccn1)NCCOc1ccc2c(c1)CCC2`, the Percent Effect was -3.51% in experiment [1]; 15.8% in experiment [2]; -0.433% in experiment [3]; -5.56% in experiment [4]; -4.39% in [5]; -2.52% in experiment [6]. The Percent Effect in [7] is 6.68%; in experiment [8] it was 1.31%; in experiment [9], 5.42%; in experiment [10] it was 18.5%; in [11] it was -3.74%.

For `Cc1cnc(C(=O)N2CCCC(n3ccnc3C)C2)cn1` (stereo not given), the Percent Effect in [1] is -4.96%; in experiment [2] it was 5.26%; in experiment [3], -7.85%; in experiment [4], 7.54%; in experiment [5], 8.5%; in experiment [6] it was 0.36%. Moreover, the Percent Effect is 3.13% in [7]; 3.76% in experiment [8]; 5.42% in [9]; 18.5% in experiment [10]; -4.86% in [11].

For `Cc1nc(CCCNC(=O)C2CC(=O)N(C3CC3)C2)sc1C` (stereo not given), the Percent Effect in experiment [1] is 6.83%; in experiment [2], 16.4%; in experiment [3], -10.9%; in experiment [4], 5.44%; in experiment [5], 1.59%; in experiment [6], -10.8%. The Percent Effect in [7] was determined as 16.9%; in experiment [8], 25.5%; in experiment [9], 8.33%; in experiment [10], 28.4%; in experiment [11] it was 2.71%.

Regarding `Cn1cc(N2CCC3(CCN(S(=O)(=O)C4CC4)C3)C2=O)cn1` (stereo not given), the Percent Effect in experiment [1] is -2.28%; in experiment [2], -2.67%; in experiment [3], 0.251%; in experiment [4] it was 0.236%; in experiment [5], 2.32%; in [6], -37.5%. Besides, the Percent Effect was 8.55% in [7]; 0.388% in [8]; 1.04% in experiment [9]; 5% in experiment [10]; -4.63% in experiment [11].

Regarding `CN(Cc1nccn1CC(F)(F)F)C(=O)c1ccc(F)c(F)c1`, the Percent Effect is -4.78% in [1]; 5.26% in experiment [2]; 7.84% in [3]; 5.27% in experiment [4]; -1.46% in [5]; 0% in experiment [6]. The Percent Effect worked out at 10.4% in experiment [7]; 4.07% in experiment [8]; 4.25% in experiment [9]; 13% in experiment [10]; 26.9% in experiment [11].

On to `CCc1nc(CCNC(=O)Nc2cc(C(N)=O)sc2C)cs1`, for which the Percent Effect in [1] is -6.09%; in experiment [2] it was 0%; in experiment [3], -8.97%; in experiment [4], -2.52%; in experiment [5], -4.19%; in experiment [6] it was -1.56%. The Percent Effect in experiment [7] was 3.14%; in experiment [8], 19.9%; in [9], -0.546%; in experiment [10] it was -3.7%; in [11] it was 4.38%.

Take `COc1ccnc(N2CCN(CC(=O)N3CCOCC3)CC2)n1`: the Percent Effect in experiment [1] is -3.7%; in [2], 18.4%; in experiment [3], 3.44%; in [4] it was -1.28%; in [5] it was -0.28%; in experiment [6], -5.04%. Besides, the Percent Effect in experiment [7] is 8.54%; in experiment [8], -2.03%; in [9] it was 8.37%; in experiment [10], 18.5%; in [11], -6.56%.
